From PubChem BioAssay
G9a block: qHTS Assay for Inhibitors of Histone Lysine Methyltransferase G9a; AID 504332, 2011; Histone-lysine N-methyltransferase EHMT2 (Homo sapiens), Q96KQ7; G9a H3K9 monomethylation, AlphaScreen, 2 h; Potency, µM (titrated, usually from 102 µM), for inactives: at the top dose activity, negative = inhibition, actives largely listed as inhibitors; 8.8% of 350,000 active; further: on the % scale 0 is the no-effect control and ±100 the full control effect; nearly all actives have a fitted effect of over 75% in size
Target sequence (Q96KQ7 913-1193 limits assumed): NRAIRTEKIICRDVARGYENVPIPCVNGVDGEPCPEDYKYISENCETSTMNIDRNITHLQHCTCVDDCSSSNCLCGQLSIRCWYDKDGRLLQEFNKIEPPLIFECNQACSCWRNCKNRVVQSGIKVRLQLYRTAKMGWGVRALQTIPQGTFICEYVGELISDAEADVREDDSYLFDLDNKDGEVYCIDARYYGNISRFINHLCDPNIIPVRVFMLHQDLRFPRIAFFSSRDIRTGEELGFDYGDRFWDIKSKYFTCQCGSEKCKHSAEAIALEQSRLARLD
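Compounds were preincubated with 20 nM G9a for 15 min, after which biotinylated H3K9 peptide (500 nM) and SAM (20 uM) started a 2 h room-temperature reaction. Monomethylated product was quantified by antibody-based AlphaScreen chemiluminescence.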
BAZ2B block: qHTS Assay for Inhibitors of BAZ2B. AlphaScreen BAZ2B-H3K14Ac peptide displacement. Potency, µM (series often up to 114 µM), for inactives: at the top dose activity change, negative = inhibition, usual class: inhibitors. 4.4% of 360,000 active. AID 504333, 2011. Bromodomain adjacent to zinc finger domain protein 2B (Homo sapiens), Q9UIF8; further: on the % scale 0 is the no-effect control and ±100 the full control effect; nearly all actives have a fitted effect of over 60% in size
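Inhibition is scored as reduced AlphaScreen emission. The BAZ2B/b-H3(5-23)K14Ac complex (50 nM each) in PBS pH 7.4, 0.01% Tween-20 meets compound (up to 110 uM) for 30 min at RT before bead addition.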
HP1b chromo inh: HTS for Inhibitors of HP1-beta Chromodomain Interactions with Methylated Histone Tails. AlphaScreen HP1-beta / biotin-H3K9me3 peptide binding. Potency, µM (series often up to 114 µM), inactives show top-dose activity change, negative = inhibition, usual class: inhibitors. 0.56% of 390,000 active. AID 540317, 2011; further: nearly all actives have a fitted effect of over 70% in size
Target sequence (P83916 whole entry, looked up): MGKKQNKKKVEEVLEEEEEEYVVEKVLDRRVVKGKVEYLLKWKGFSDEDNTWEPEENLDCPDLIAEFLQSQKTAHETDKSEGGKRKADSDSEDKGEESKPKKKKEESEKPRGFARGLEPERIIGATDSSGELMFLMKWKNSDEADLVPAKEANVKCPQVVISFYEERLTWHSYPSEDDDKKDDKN
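HP1-beta protein (50 nM final) preincubated 30 min at room temperature with biotinylated H3(1-18)K9me3 peptide (50 nM) in PBS pH 7.4, 0.01% Tween-20, then compound added for 30 min. AlphaScreen streptavidin donor/nickel chelate acceptor beads (10 ug/mL final), 30 min dark, luminescence read.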
L3MBTL1 inh: qHTS Assay for the Inhibitors of L3MBTL1; Lethal(3)malignant brain tumor-like protein 1 (Homo sapiens), Q9Y468; AlphaScreen L3MBTL1–H3K9me1 peptide binding; Potency, µM (top dose mostly 57.1 µM), for the others: at the highest dose activity, negative = inhibition, actives largely listed as inhibitors; 0.66% of 230,000 active; further: on the % scale 0 is the no-effect control and ±100 the full control effect; nearly all actives have a fitted effect of over 60% in size
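First, the protein-peptide complex forms for 30 min at room temperature (L3MBTL1 50 nM, biotinylated H3K9me1 peptide 75 nM). Next, compounds are pin-transferred and incubated 30 min. Finally, AlphaScreen beads are added and read after 30 min.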
JMJD2A Tudor inh: qHTS Assay for Inhibitors of JMJD2A-Tudor Domain | AID 504339, 2011 | Potency, µM (titrated, usually from 114 µM), without a hit: top-dose activity change, negative = inhibition, hits mostly inhibitors | AlphaScreen JMJD2A-Tudor / H3K4me3 peptide binding | 4.4% of 390,000 active; further: on the % scale 0 is the no-effect control and ±100 the full control effect; nearly all actives have a fitted effect of over 50% in size
Starred values were filed as active, the others as inactive; ? = inconclusive; nt = not tested or not shown; [ ] = remark or other dose. This is a sample that favours compounds with a hit; in the whole collection about 11% have one here. The call rests on the fitted dose curve; in most records, active means well fitted inhibition curve with a large enough effect; inconclusive means small, poorly fitted or top-dose-only effect; inactive means no such curve, though single readings can be large or run the other way. Potency means the concentration at half of the fitted maximal effect.

SMILES	G9a block	BAZ2B block	HP1b chromo inh	L3MBTL1 inh	JMJD2A Tudor inh
Cc1ccc(NC2=C(c3ccc(C(F)(F)F)cc3)C(=O)c3ccccc32)cc1C	2.8µM*	56µM*	0%	nt	56µM*
CCOc1ccc(NC(=O)CN2CCN(CC(=O)Nc3ccc(OC)cc3OC)CC2)cc1	?	-11%	72%	nt	-20%
CN(C)CCCN(C(=O)c1ccc(S(=O)(=O)N2CCc3ccccc32)cc1)c1nc2ccc(F)cc2s1	45µM*	?	?	nt	?
CCc1cccc2sc(N3CCN(C(=O)C4CC4)CC3)nc12	4%[59 µM]	10%	47%	nt	-3%
NC(=O)c1cc2c3ccccc3ccn2c1-c1ccccc1	35µM*	32µM*	?	nt	32µM*
CCN1CCN(Cc2ccc(NC(=O)c3ccc(C)c(NC(=O)c4ccnnc4)c3)cc2C(F)(F)F)CC1	-11%[12.7 µM]	0%	47%	nt	-14%
COc1ccc(/C=N/NC(=O)CNC(=O)c2cccs2)cc1	19%[59 µM]	6%	27%	4%	-8%
C=CCn1c(SCc2ccc(F)cc2)nc2c1c(=O)[nH]c(=O)n2C	?	-6%	40%	nt	-8%
Cc1c(N=C/C=C2\N(C)c3ccccc3C2(C)C)c(=O)n(-c2ccccc2)n1C	10%	2%	-7%	-9%	-22%
COCCCn1c(=O)c2sccc2n(Cc2cc(C(=O)OC)ccc2OC)c1=O	nt	16%	27%	41%	-12%
CN(C)S(=O)(=O)N(CC(=O)N(Cc1ccccc1)Cc1ccccc1)c1ccccc1	-4%[59 µM]	56µM*	8%	nt	?
COc1ccc(CCNC(=O)CC2SC(N)=NC2=O)cc1OC (configuration not stated)	-34%	-7%	-12%[57 µM]	-2%	?
COc1ccc(C2CC(c3ccccc3)Oc3cc(C)cc(C)c32)cc1 (configuration not stated)	nt	nt	55%	nt	21%
CC(C)CN(CC(C)C)S(=O)(=O)N1CCC(C(=O)NCc2ccco2)CC1	13%	?	42%	nt	-10%
CC(OC(=O)C1CCN(S(=O)(=O)c2ccc(C(C)(C)C)cc2)CC1)C(=O)N1CCOCC1 (configuration not stated)	18µM*	5%	7%	7%	-9%
CCN(C(=O)Cn1nc(C)c([N+](=O)[O-])c1C)C1CCS(=O)(=O)C1 (configuration not stated)	26%[0.501 µM]	15%	48%	5%	-4%
O=C(CSC1=Nc2ccccc2C2=NC(CCC(=O)NC3CCCCC3)C(=O)N12)Nc1cccc(C(F)(F)F)c1 (configuration not stated)	0%[59 µM]	2%	42%	nt	1%
CC(C)(C)OC(=O)N/N=C/c1cccn1-c1ccc([N+](=O)[O-])cc1	8.9µM*	?	?	-2%	?
Cc1ccc2c(c1)C(=O)C(=O)N2CCCOc1ccccc1C	-38%	-17%	?	6%	40µM*
Cc1cc(C)cc(NC(=S)NCc2ccc3[nH]c4c(c3c2)CCCC4)c1	?	32µM*	?	-29%	50µM*
Cc1c(/C(O)=C2\C(=O)C(=O)N(CCN(C)C)C2c2cccnc2)cnn1-c1ccccc1 (configuration not stated)	?	-6%	24%	1%	-4%
O=C(COC(=O)c1ccccn1)Nc1cccnc1Cl	28µM*	79µM*	-1%	-4%	?
Cc1ccc(-c2nn(-c3cccc(F)c3)cc2CNCc2cccnc2)o1	nt	-36%	2%	-19%	?
O=C(CNCC1CCCCC1)Nc1ccc(N2CCCCC2)cc1	22µM*	28µM*	nt	?	nt
CC(C)Cn1c(-c2ccc(Br)o2)n[nH]c1=S	1.8µM*	-9%	29%	-3%	4%
SMILES	G9a block	BAZ2B block	HP1b chromo inh	L3MBTL1 inh	JMJD2A Tudor inh
N#Cc1c2n(c(=S)n(-c3ccc(OC(F)F)cc3)c1=O)CCCCC2	-17%[59 µM]	-15%	22%	nt	-18%
Cc1cc2c3c(c1)C1(SCC(=O)N1c1ccc(F)cc1)C(=O)N3C(C)(C)CC2C (configuration not stated)	1%[59 µM]	-34%	5%	nt	?
CN(C)CCN(Cc1ccc(Cl)cc1)c1ccccn1	-18%	-3%	53%	-6%	-20%
COc1cc(CN2CCc3nc(Nc4ccc5c(c4)OCCO5)ncc3C2)cc(OC)c1OC	-17%[12.7 µM]	?	-14%	nt	?
CCN(CC)c1ccc(NC(=O)CSc2ccsc2[N+](=O)[O-])c(C)c1	?	32µM*	?	?	22µM*
COc1ccc(C)cc1-n1nnc(C(=O)Nc2cccc(SC)c2)c1C	-32%[59 µM]	-8%	19%	nt	-8%
Cc1cccc(/C=C2\CS/C(=C\c3cccc(C)c3)C2=O)c1	?	50µM*	?	nt	?
CCn1c(=O)c(C(=O)NCCN2CCCCC2)c(O)c2ccccc21	56µM*	?	17%	-6%	-35%
S=C(NCCc1ccccc1)NC1CCC(NC(=S)NCCc2ccccc2)CC1 (configuration not stated)	28%	0%	30%	3%	-10%
Cc1cccc(N=C2NC(=O)/C(=C/c3cccn3C)S2)c1C	?	32µM*	-16%	-7%	?
O=C(CCCn1c(=O)[nH]c2ccsc2c1=O)N1CCN(c2cccc(C(F)(F)F)c2)CC1	9%[59 µM]	-1%	30%	nt	-2%
C/C=C/c1ccc(OCCOc2ccc(C=O)cc2)c(OC)c1	57%[59 µM]	10%	58%	16%	14%
OCCn1nc2c3ccccc3nc-2n(-c2ccccc2)c1=S	25µM*	-11%	-24%	3%	-16%
O=C(O)c1ccc(Nc2nc(-c3cc4ccccc4oc3=O)cs2)cc1O	40µM*	28µM*	32µM*	?	32µM*
COc1cccc(NC(=O)/C=C/c2ccco2)c1	35µM*	-32%	-2%	-12%	-30%
COc1ccc(OC)c(S(=O)(=O)NCCc2sc(-c3cccnc3)nc2C)c1	-5%[59 µM]	3%	20%[57 µM]	nt	-15%
Cc1ccc(OCCC(=O)OCC(=O)Nc2ccc3c(c2)OCCO3)cc1	-21%	7%	23%	-3%	2%
O=C1C(=O)N(CCCn2ccnc2)C(c2ccccn2)/C1=C(/O)c1ccccc1 (configuration not stated)	50µM*	-8%	nt	5%	nt
CSc1nsc(SCC(=O)NCc2ccccc2)n1	40µM*	0%	31%	nt	-15%
O=C(Cc1ccc(F)cc1)Nc1cccc2cccnc12	45%[59 µM]	12%	55%	15%	29%
CCc1ccc2c(c1)c(=O)c(C(=O)c1ccc(C)cc1)cn2CC(=O)Nc1ccc2c(c1)OCCO2	8%[59 µM]	-18%	40%	nt	-9%
